From PubChem BioAssay AID540353 (National Center for Advancing Translational Sciences (NCATS), 2011) come the findings set out here.

The list shows a part of the results. Records with an inconclusive call do not appear. A number with no mark means an inactive call. Calls of active or inactive are those of the source. Calls follow the shape of the dose curve; as a rule, active = well fitted inhibition curve with a large enough effect; inconclusive = small, poorly fitted or top-dose-only effect; inactive = no such curve, though single readings can be large or run the other way.

The nature of the assay: qHTS for Inhibitos of Bacillus subtilis Sfp phosphopantetheinyl transferase (PPTase): Chemistry Optimization Followup in B. Subtilis HM489. The conditions noted are these: B. subtilis HM489 (acpS-) growth, BacTiter-Glo, 5 h; series mostly up to 114 µM; activity change, negative = inhibition: at the top concentration. From the text: Phosphopantetheinyl transfer is a process essential to cellular viability and maintenance. Cellular permeable and stable compounds acting as PPTase inhibitors are anticipated to be antimicrobial agents in organisms with complimenting genotypes. […] This experiment evaluated a series of test compounds for antimicrobial activity with B. subtilis HM489 (genotype: acpS- and sfp+), a strain that contains a targeted lesion in the acpS locus and thus requires a functional Sfp gene product for viability. [Mootz HD, 2001] This strain is expected to be sensitized to cell-permeable Sfp inhibitors. NIH Chemical Genomics Center [NCGC] NIH Molecular Libraries Probe Centers Network [MLPCN] MLPCN Grant: MH083266-01 Assay Submitter (PI): Michael Burkart, University of California, San Diego
Innoculum preparation. Bacillus subtilis HM489 is maintained on lysogeny broth (LB) solidified by the addition of 1.5% w/v agar. Single colonies were used to LB medium (2 mL) and shaken overnight at 30 masculineC. In the morning, this culture (100 uL) was used to seed a fresh LB medium (10 mL) and was shaken at 30 masculineC until the culture OD600 reached 0.5. This culture was diluted 1:100 in fresh LB medium to provide the inoculum below. Bacterial susceptibility. LB medium (2 uL) is dispensed into wells of a sterile white 1536-well plate. Test compounds (23 nL) prepared as serial dilutions in DMSO are added to the plate by pintool transfer. Innoculum (2 uL) is added; the plates are covered with a vented Kalypsys assay lid and incubated at 30 masculineC. After 5 hrs, Bac-Titer Glo (4 uL; Promega Corp, Madison, WI) is added to the plates. They are incubated 10 minutes at room temperature and then the luminescence detected in a ViewLux multimodal plate reader.
A general note: In qHTS, concentration-response curves come from the screen itself.
Regarding `COc1cccc(NC(=S)N2CCN(c3ccc(Cl)cc3Cl)CC2)n1`, the “activity change, negative = inhibition” value is -5.93%.

In the case of `Cc1ccc(N2CCN(C(=S)Nc3cc(C)ccn3)CC2)cc1`, the Potency was 33.2 µM (active).

For `Cc1cc(C)nc(NC(=S)N2CCN(c3cccc(C(F)(F)F)c3)CC2)c1`, the Potency is 33.2 µM (active).

With `Cc1cc(C)nc(NC(=S)N2CCN(c3ccc4nonc4c3)CC2)c1`, the “activity change, negative = inhibition” value was 47.3%.

As for `COc1cccc(NC(=S)N2CCN(c3ccccc3C(F)(F)F)CC2)n1`, the Potency is 23.5 µM (active).

Regarding `Cc1cc(C)nc(NC(=S)N2CCN(c3ccc(Cl)cc3C(F)(F)F)CC2)c1`, the Potency is 10.5 µM (active).

Consider `FC(F)(F)c1cccc(N2CCN(C(=S)Nc3ccncc3)CC2)c1`, for which the Potency is 59.1 µM (active).

As for `COc1ccnc(NC(=S)N2CCN(c3ncc(C(F)(F)F)cc3Cl)CC2)c1`, the Potency is 11.8 µM (active).

For the molecule `Cc1cc(C)nc(NC(=S)N2CCN(c3ccc(Cl)cc3F)CC2)c1`, the Potency is 23.5 µM (active).
